Our source for the growth inhibition values is PubChem BioAssay (NCI).

Structures are written as SMILES. About 79,000 compounds went through this panel and 15% of them were active in at least one assay; those are over-represented in the sample as a whole. Calls of active or inactive are those of the source. Rule as the data show it: active = growth inhibition above about 70%; inactive = the rest. Where a SMILES comes first, the peptide text is derived from it. [ ]: non-standard residue; d: D form. ξ: configuration not given here. ξF = NC(Cc1ccccc1)C(=O)O

This assay can be described thus: NCI Yeast Anticancer Drug Screen. Data for the rad50 strain (AID 155).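 Also: 0% = growth of vehicle-only cultures of the same strain.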 As to conditions: S. cerevisiae rad50 strain growth inhibition; at 50.0 µM; active compounds read high. As for the experimental part: Growth inhibition of yeast strains with defined genetic alterations is measured as a screen for potential anti-cancer activity. Selected strains with alterations in DNA damage repair or cell cycle control were exposed to compounds and growth inhibition was measured relative to vehicle treated controls. The strain used in this assay is rad50
In the case of `COc1ccc(/C=C2/NC(=S)N=C2Cl)cc1`, the growth inhibition is -6.9% (inactive).

Turning to `COC(=O)CCNCc1ccccc1`, the growth inhibition was -7.25% (inactive).

As for `C=C(CCC(C(=O)O)C1CCC2(C)C3=C(CCC12C)C1(C)CCC(O)C(C)(C)C1CC3)C(C)C` (stereo not given), the growth inhibition was -4% (inactive). In the case of `Cc1ccc(OCC2OC(n3cnc4c(Cl)nc(Cl)nc43)CC2Oc2ccc(C)cc2)cc1` (stereo not given), the growth inhibition was -20.4% (inactive).

Turning to `COC(=O)c1ccc(NC(=O)O/N=C(\Cl)C(C)C)cc1`, the growth inhibition was -21.6% (inactive).

With `CC(=N/N=C/c1ccccn1)/C(C)=N/N=C(C)/C(C)=N/N=C(C)/C(C)=N/N=C(C)/C(C)=N\N=C\c1ccccn1`, the growth inhibition was 24.1% (inactive).

In the case of `CCCCC1C(=O)N(c2ccc(S(=O)(=O)Nc3ccccn3)cc2)N(c2ccc(O)c(C(=O)O)c2)C1=O` (stereo not given), the growth inhibition is 21.8% (inactive). Take `CCCN(CCC)CCC(=O)OCC`: the growth inhibition is -18.2% (inactive). For `COc1ccc(N=C(C)C(C)=Nc2ccc(OC)cc2)cc1`, the growth inhibition was -3% (inactive).

Consider `CC(=O)c1cccc(OCc2ccccc2)c1`, for which the growth inhibition is 6.4% (inactive).

For the molecule `Cc1nc(-[n+]2nc(-c3ccccc3)nn2-c2ccccc2)sc1C`, the growth inhibition was 3.3% (inactive).

With `[O-]c1ccccc1/C=N/C(/N=C/c1ccccc1[O-])c1ccccc1O.[O-]c1ccccc1/C=N/C(/N=C/c1ccccc1[O-])c1ccccc1O.[Zr+4]`, the growth inhibition was 0.55% (inactive). To `O=C(/C=N/O)Nc1cc(Cl)ccc1Cl` belongs 17.6% (inactive); to `COC(=O)C(=O)C(C(=O)C(=O)Nc1ccccc1C(C)=O)c1nc2ccc(C(=O)c3ccccc3)cc2[nH]c1=O` (stereo not given), 25.9% (inactive). To `C=CN1C(=O)N(C=C)C(C)(CC(C)C)C1=O` (stereo not given) belongs 3.6% (inactive). For the molecule `COC(=O)c1cc(C#N)[nH]c1-c1ccsc1`, the growth inhibition is -27.4% (inactive). Regarding `COc1ccc(N=c2ssc(SC)c2-c2ccccc2)cc1`, the growth inhibition is 15.4% (inactive).

Regarding `NC(=O)C(=O)N/N=C/c1ccc2c(c1)CCC2`, the growth inhibition was -2.45% (inactive).

Turning to `Nc1ccc(I)cc1Cl`, the growth inhibition is 15.8% (inactive). With `CCOc1ccc(/C=N/NS(=O)(=O)c2ccc(C)cc2)cc1`, the growth inhibition was -3.6% (inactive).

On to `COc1ccc(C(CCl)(CCl)c2ccc(OC)c(N)c2)cc1N`, for which the growth inhibition is 12.3% (inactive). For the molecule `O=C(/C=C(\[O-])c1ccccc1)CCCCCCC(=O)/C=C(\[O-])c1ccccc1.O=C(/C=C(\[O-])c1ccccc1)CCCCCCC(=O)/C=C(\[O-])c1ccccc1.O=C(/C=C(\[O-])c1ccccc1)CCCCCCC(=O)/C=C(\[O-])c1ccccc1.[Nd+3].[Nd+3]`, the growth inhibition was 26.4% (inactive). The same measure for `COc1ccc(-c2cc(=O)c3c(O)cccc3o2)cc1`: 2.65% (inactive); for `Cc1cc(N(CCC#N)CCC#N)ccc1/C=N/NC(=O)c1cc(Cl)ccc1O`: -1.8% (inactive). As for `CCC(=O)N/N=C/C=N/NC(=O)c1ccncc1`, the growth inhibition was -30.7% (inactive).

For `O=C(CCc1ccc(O)c(O)c1)c1ccc(O)c(O)c1O`, the growth inhibition is 2.05% (inactive). Regarding `COc1cc(/C=N/N2CCCCC2)cc(OC)c1OC`, the growth inhibition was -19% (inactive).

With `NC(Cc1ccccc1)C(=O)NCC(=O)NCC(=O)O` (stereo not drawn) (H-[ξF]-Gly-Gly-OH), the growth inhibition was 13% (inactive).

Turning to `N#C/C(=C1C=C/C(=N/O)C(Br)=C/1)c1ccccc1`, the growth inhibition is 50.1% (inactive). As to `COc1cc2c(cc1C1COc3cc4occc4cc3C1=O)OCO2` (stereo not given), the growth inhibition is 5.15% (inactive). Regarding `C[n+]1ccccc1/C=C/c1cccc(O)c1`, the growth inhibition is 14% (inactive). Consider `O=[N+]([O-])c1ccc2nc3c4ccccc4c4ccccc4c3nc2c1`, for which the growth inhibition is 53.1% (inactive). `Cc1ccc(OCC2OC(n3cnc4nc(Cl)nc(Cl)c43)CC2Oc2ccc(C)cc2)cc1` (stereo not given): the growth inhibition was 36% (inactive). The same measure for `O=C(/C(=N/N=C\c1ccc([N+](=O)[O-])cc1)c1ccccc1)c1ccccc1`: -10.6% (inactive); for `Clc1nc(Oc2ccccc2)nc(-c2cn(-c3ccccc3)c3ccccc23)n1`: 2.05% (inactive). `COc1ccc(C(C#N)N2CCCC2)cc1` (stereo not given): the growth inhibition was -21.9% (inactive). Turning to `CC1CC(C(=O)OC2OC(COC3OC(CO)C(OC4OC(C)C(O)C(O)C4O)C(O)C3O)C(O)C(O)C2O)C2CCC3(C)C(=CCC4(C)C3CCC3C(C)(CO)C(O)C(O)CC34C)C2C1C` (stereo not given), the growth inhibition was 60.1% (inactive). `CCOC(=O)C(C)Oc1ccccc1[N+](=O)[O-]` (stereo not given): the growth inhibition is -24.6% (inactive). `C=C1C2CCC3C4(C)CCCC(C)(C(=O)O)C4CCC3(C2)C1OC(=O)/C(C)=C/C` (stereo not given): the growth inhibition was 22.4% (inactive).

`Nc1n[nH]c(=S)n1-c1ccc(Cl)cc1`: the growth inhibition is -14.3% (inactive).
